# Assay results published in PubChem BioAssay AID588397 (National Center for Advancing Translational Sciences (NCATS), 2011).
# Among all 1,300 compounds or so, about 1,000 (77%) were called active. About 7% were inconclusive and are not listed. The call rests on the fitted dose curve; in most records, active means well fitted inhibition curve with a large enough effect; inconclusive means small, poorly fitted or top-dose-only effect; inactive means no such curve, though single readings can be large or run the other way. The set was probably picked from earlier hits. The list shows a part of the results.
# Assay: qHTS of small molecules that selectively kill Giardia lamblia: Hit Validation.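 Further: viability measured as ATP content by luminescence so killing lowers signal; trophozoites exposed to compounds for 48 h anaerobically at 37 °C; nearly all actives have a fitted effect of over 65% in size.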
# Settings: Giardia lamblia trophozoite viability, dose-response; series mostly up to 38.3 µM; activity change, negative = killing: at the top concentration
# Procedure, shortened: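 Trophozoites 100 cells/well + cpd; 48 hrs, 37 deg C, anaerobic. ATPLite 1-Step added, 15-30 min RT, luminescence read (ATP-based viability).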
# On the % scale 0 is the no-effect control and ±100 the full control effect; potency means the concentration at half of the fitted maximal effect.
SMILES,Potency,"activity change, negative = killing"
COc1ccc(C(=O)Nc2ccc3[nH]ccc3c2)cc1,0.41 µM (active),
CC1S/C(=C(\C#N)C(N)=O)N(c2ccc(F)cc2)C1=O (centres undefined),,1.62% (inactive)
O=[N+]([O-])c1ccc(/C=C/c2ccnc3ccccc23)c([N+](=O)[O-])c1,7.29 µM (active),
COc1ccccc1S(=O)(=O)Cc1ccc(C(=O)NCC(OC)OC)o1,,11.7% (inactive)
CCOC(=O)C1=C(C)N=c2s/c(=C\c3ccc(O)c([N+](=O)[O-])c3)c(=O)n2C1c1ccccc1OC (centres undefined),2.05 µM (active),
O=C(COc1cccnc1[N+](=O)[O-])Nc1cc(S(=O)(=O)N2CCCCC2)ccc1Cl,1.45 µM (active),
COc1ccc(CNc2ccc([N+](=O)[O-])cn2)cc1,7.29 µM (active),
CC(=O)c1c(COC(=O)c2ccc(F)cc2)nc2ccccc2[n+]1[O-],6.5 µM (active),
Cc1cc(N2CCN(C)CC2)nc2ccc(NC(=S)N3CCN(c4ccc(F)cc4)CC3)cc12,1.3 µM (active),
Cn1nc(N)c2c(-c3ccccc3)c(C#N)c(N)nc21,4.6 µM (active),
COc1ccc(CNC(=O)COc2cccnc2[N+](=O)[O-])cc1OC,11.6 µM (active),
CN1CCN(C(=O)/C=C/c2ccc([N+](=O)[O-])o2)CC1,0.818 µM (active),
COc1ccccc1C(=O)NC(=O)OCCn1c(C)cnc1[N+](=O)[O-],0.579 µM (active),
S=C(NCCc1ccccc1)N/N=C/c1cccs1,23.1 µM (active),
CC(NC(=O)COc1cccnc1[N+](=O)[O-])c1ccc(Cl)cc1Cl (centres undefined),3.26 µM (active),
Cc1cc(NC(=O)c2ccc(C(C)(C)C)cc2)no1,6.5 µM (active),
COc1ccc(OC)c(NC(=O)N2CCc3ccccc3C2)c1,,-4.77% (inactive)
Cc1ccc(Nc2nc(=O)c3cc([N+](=O)[O-])ccc3s2)cc1,7.29 µM (active),
COc1cc(N=Nc2c(C)n(C)n(-c3ccccc3)c2=O)ccc1N,2.31 µM (active),
CCS(=O)(=O)Nc1cccc(C2=NN(S(=O)(=O)c3ccc(C)cc3)C(c3ccco3)C2)c1 (centres undefined),,3.24% (inactive)
Cc1ncc([N+](=O)[O-])n1CCOC(=O)c1cc(Cl)cc(Cl)c1N,0.163 µM (active),
Cc1ccc(-c2[nH][nH]c(=O)c(=O)c2N=Nc2ccccc2)cc1,1.3 µM (active),
CC(=O)c1c(C)n([O-])c2ccccc2[n+]1=O,0.65 µM (active),
Cc1ccc(CNC(=O)c2cc(S(=O)(=O)N3CCOCC3)cn2C)cc1,,-15.8% (inactive)

SMILES,Potency,"activity change, negative = killing"
Cc1cc(C)cc(Oc2ccc(NC(=O)C3CC=CCC3C(=O)O)cc2)c1 (centres undefined),1.3 µM (active),
CCOC(=O)c1c(C)[nH]c(C)c1S(=O)(=O)N1CCN(c2ccc([N+](=O)[O-])cc2)CC1,7.29 µM (active),
O=[N+]([O-])c1ccc(O/N=[N+](\[O-])N2CCCCC2)c([N+](=O)[O-])c1,5.16 µM (active),
Cc1ncc([N+](=O)[O-])n1CCOC(=O)Nc1ccc(Cl)c(Cl)c1,0.23 µM (active),
O=[N+]([O-])c1nn(-c2ccc3c(c2)OCCO3)n(O)c1=NCc1ccc(F)cc1,4.6 µM (active),
CC(=O)NC(Cc1ccccc1F)C(=O)NC1CCN(c2ncccc2[N+](=O)[O-])CC1 (centres undefined),2.31 µM (active),
O=C(Nc1nc(-c2cccs2)cs1)c1ccc([N+](=O)[O-])o1,0.65 µM (active),
Cc1onc(NC(=O)c2ccc([N+](=O)[O-])o2)c1Br,1.63 µM (active),
COCc1ccc(C(=O)N2CCCC(C(=O)c3ccc(Cl)cc3C)C2)o1 (centres undefined),,23.6% (inactive)
Cn1nc([N+](=O)[O-])nc1Sc1cccc2cccnc12,7.29 µM (active),
CCNc1ccc(N=Nc2c(C)n(C)n(-c3ccccc3)c2=O)cc1,0.729 µM (active),
CCCn1c(NC(=O)c2ccc([N+](=O)[O-])o2)nc2ccccc21,1.3 µM (active),
Clc1ccc2oc(-c3ccccc3)cc(=NCCCN3CCOCC3)c2c1,0.818 µM (active),
COc1cccc(/C=C/c2ccc3ccccc3n2)c1OC(C)=O,8.18 µM (active),
COc1ccc(S(=O)(=O)N2CCN(C(=O)c3ccc([N+](=O)[O-])o3)CC2)cc1,1.3 µM (active),
Cn1cc([N+](=O)[O-])c(C(=O)Nc2sc3c(c2C#N)CCC3)n1,2.31 µM (active),
O=C(N/N=C/c1ccc([N+](=O)[O-])o1)c1cc(-c2cccc(Br)c2)nc2ccccc12,1.16 µM (active),
CC(=O)c1ccc(NC(=O)c2ccc([N+](=O)[O-])o2)cc1,0.818 µM (active),
O=C(NCc1ccc(Cl)cc1)C1CCC(CNS(=O)(=O)c2ccccc2)CC1 (centres undefined),,7.82% (inactive)
O=[N+]([O-])c1ccc(/C=[N+](\[O-])CCO)o1,1.16 µM (active),
CC1(C)[N+]([O-])=C2C(=[N+]([O-])C1(C)C)c1ccccc1/C2=N\O,1.63 µM (active),
COc1ccc(CCNC(=O)CSc2ccsc2[N+](=O)[O-])cc1OC,0.516 µM (active),
CN(C(=O)c1ccc(F)c(S(=O)(=O)N2CCOCC2)c1)C1CCCCC1,,9.08% (inactive)
O=C(NNC(=O)c1ccc([N+](=O)[O-])o1)c1ccccc1,0.516 µM (active),

SMILES,Potency,"activity change, negative = killing"
CCS(=O)(=O)CCn1c([N+](=O)[O-])cnc1C,0.918 µM (active),
Cc1oc2cc([N+](=O)[O-])c(O)c([N+](=O)[O-])c2c1C(=O)c1ccc(Cl)cc1,2.59 µM (active),
CCOC(=O)C1=C(C)N=c2s/c(=C/c3cccc([N+](=O)[O-])c3O)c(=O)n2C1c1cc(OC)c(OC)c(OC)c1 (centres undefined),2.9 µM (active),
CCCCC(=O)Nc1ncc([N+](=O)[O-])s1,0.23 µM (active),
Cc1ccc(C2=NCCn3c2c2ccc(C(F)(F)F)cc2[n+]3[O-])cc1,0.13 µM (active),
Cc1cccc(C)c1OCC(=O)N(Cc1cccs1)C1CCS(=O)(=O)C1 (centres undefined),,-6.92% (inactive)
Clc1ccc2c(N/N=C/c3ccccc3Br)ccnc2c1,1.63 µM (active),
Cc1ccc(CNC(=O)CSc2ccsc2[N+](=O)[O-])cc1,2.59 µM (active),
COc1ccc(-c2cn3cc([N+](=O)[O-])ccc3n2)cc1OC,1.83 µM (active),
COc1ccc(/C=C/c2ccc3ccccc3n2)c(OC)c1,2.31 µM (active),
Cc1onc(-c2ccccc2)c1NC(=O)N(Cc1ccccc1)C(C)C,,11.7% (inactive)
CN(C)c1nc(=Nc2cccc(Cl)c2)ss1,11.6 µM (active),
CCOC(=O)c1ccc(NS(C)(=O)=O)cc1,,-33.5% (inactive)
COc1cc2nc(N3CCN(c4cc(C)ccc4C)CC3)nc(N)c2cc1OC,4.1 µM (active),
Cc1ccc(SCCNC(=O)c2ccccc2F)cc1,,-19.2% (inactive)
Cc1cc(C)cc(NC(=O)c2ccc([N+](=O)[O-])o2)c1,1.03 µM (active),
CCn1c(=NC(=O)c2cccc(N3C(=O)CCC3=O)c2)sc2c(OC)ccc(OC)c21,2.31 µM (active),
COc1ccccc1CN=c1c([N+](=O)[O-])nn(-c2ccc3c(c2)OCCO3)n1O,4.6 µM (active),
[O-][n+]1c2cc(C(F)(F)F)ccc2c2n1CCN=C2c1ccc(Cl)cc1,0.41 µM (active),
Cc1ccc(CNC(=O)c2cc(-c3ccccc3C)n(CC3CC(c4cccc([N+](=O)[O-])c4)=NO3)n2)cc1 (centres undefined),2.9 µM (active),
Cc1ccc(S(=O)(=O)/N=C(/Sc2ccccc2C(=O)O)c2ccccc2)cc1,,-19.6% (inactive)
Cc1onc(-c2ccccc2Cl)c1C(=O)NNC(=O)c1ccc(F)cc1,,-38.8% (inactive)
Cc1ccc(-c2cc(C(=O)N/N=C/c3ccc([N+](=O)[O-])o3)c3ccccc3n2)o1,1.03 µM (active),
CCOC(=O)N1C(C)CN(/[N+]([O-])=N/Oc2ccc([N+](=O)[O-])cc2[N+](=O)[O-])CC1C (centres undefined),5.79 µM (active),

SMILES,Potency,"activity change, negative = killing"
O=[N+]([O-])c1c(C(Cl)Cl)nn(-c2ccccc2)c1N1CCOCC1,1.83 µM (active),
Cc1cccc(N2CCN(C(=S)Nc3ccc4nc(N5CCN(C)CC5)cc(C)c4c3)CC2C)c1 (centres undefined),4.1 µM (active),
O=[N+]([O-])c1ccccc1S(=O)(=O)Oc1ccccc1/C=N/n1cnnc1,2.05 µM (active),
O=C1c2ccccc2C(=O)c2[nH]cnc21,2.59 µM (active),
COc1ccc(Cn2ccnc2SCC(=O)NC2CCCC2)cc1,,-1.53% (inactive)
O=C(Nc1ccc(N2CCN(C(=O)c3ccccc3)CC2)cc1)c1ccc([N+](=O)[O-])o1,0.818 µM (active),
O=C(Nc1ccc2oc(-c3ccccc3F)nc2c1)c1ccc([N+](=O)[O-])o1,0.818 µM (active),
CC(OC(=O)c1ccc(Cl)nc1)C(=O)NC1CCCC1 (centres undefined),,-9.62% (inactive)
CCOC(=O)C1CCN(C(=O)c2c(C)oc3c2C(=O)c2ccccc2C3=O)CC1,2.05 µM (active),
COc1cc(/C=C2\SC(=O)N(Cc3ccc(F)cc3)C2=O)cc([N+](=O)[O-])c1O,1.83 µM (active),
O=C(Nc1cccc(S(=O)(=O)N2CCCCC2)c1)c1ccc([N+](=O)[O-])o1,0.729 µM (active),
CN(C)c1ccc2nsnc2c1[N+](=O)[O-],3.65 µM (active),
Cc1ccc(-c2ccc(/C=N/N3C(=O)C4C5C=CC(CC5)C4C3=O)o2)c([N+](=O)[O-])c1 (centres undefined),,-17.9% (inactive)
COCCn1c(C)cc(/C=C2\NC(=S)N(C)C2=O)c1C,,-34.6% (inactive)
Cc1cccc(N2CCN(Cc3ccc([N+](=O)[O-])o3)CC2)c1C,0.729 µM (active),
O=[N+]([O-])c1ccc(N2CCN(CCO)CC2)c2ncccc12,1.45 µM (active),
CCOC(=O)C1=C(C)N=c2s/c(=C/c3cccc([N+](=O)[O-])c3O)c(=O)n2C1c1ccccc1 (centres undefined),2.31 µM (active),
Cc1ccc(S(=O)(=O)N2CCN(C(=O)COc3ccc(C)nc3[N+](=O)[O-])CC2)c(C)c1,4.1 µM (active),
CN(C(=O)CSc1nc2ccccc2c(=O)n1-c1ccc(F)cc1)C1CCS(=O)(=O)C1 (centres undefined),,-14.3% (inactive)
CCn1cc(-c2cc(C(=O)O)c3ccccc3n2)cn1,5.16 µM (active),
O=C(NCCCO)c1cc([N+](=O)[O-])cc2c1C=Cc1ccccc1O2,11.6 µM (active),
CC(=O)Nc1nc(-c2cc([N+](=O)[O-])cs2)cs1,1.16 µM (active),
